# Compounds without any hit were thinned out: in the full panel of roughly 83,000, 20% have a hit.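 Values shown are percent growth following 48 h exposure of cells in 96-well plates to a single concentration of compound; below 10 was considered active.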 Values without a mark were called inactive. The source made the active and inactive calls.
# System: HL-60(TB) leukemia
# Experiment: NCI-60 one-dose screen, 48 h (100 = growth as untreated, 0 = no growth, -100 = all killed)
# Conditions: 10 µM unless noted
row,SMILES,growth
1,Cc1nc2ccccc2c(/C=C/c2ccccc2)c1C(=O)/C=C/c1ccc(C(F)(F)F)cc1,-26.9% (active)
2,O=C(CCl)Nc1ccc2c(Nc3cc(O)ccc3Cl)ncnc2c1,-53.2% (active)
3,CC1=NN(c2cccc(Cl)c2)C(=O)/C1=C\c1cn(-c2nc(N3CCOCC3)nc(N3CCOCC3)n2)c2ccccc12,99.1%
4,O=C1N(Cc2ccccc2Cl)c2ccccc2C12NN=C(c1ccccc1)S2 (stereo not given),58.5%
5,COc1cc(/C=C/C(=O)CC(=O)/C=C/c2ccc(O)c(OC)c2)ccc1O,0.358% (active)
6,O=C1/C(=C/c2ccc(O)cc2)COc2ccc(O)c(O)c21,-19.3% (active)
7,COc1ccc(C2CC(c3ccccc3)=NN2C(=O)c2cc(OC)c(OC)c(OC)c2)cc1O (stereo not given),-29.3% (active)
8,CCOc1ccccc1/C=N/Nc1nc2ccccc2o1,98.6%
9,COc1ccc(Cl)cc1NC(=O)c1cc2c([nH]1)-c1nc(N)sc1CCC2,56.9%
10,Cc1ccccc1CNc1c2ccccc2nc2ccccc12,15.3%
11,CCNC(=O)Oc1ccc(/C(=C(/C)Cc2ccc(OC)cc2)c2ccc(OCCN(CC)CC)cc2)cc1,34.1%
12,Cc1csc(N/N=C/c2ccncc2)n1,92.6%
13,Brc1ccc(Nc2csc(-c3ccccn3)n2)cc1,99.6%
14,CCCn1c(=S)sc2c1nc(C)n1c(Nc3ccccc3)nnc21,45.3%
15,O=C1c2cccc(NCCN=Cc3cc([N+](=O)[O-])ccc3O)c2C(=O)c2c(NCCN=Cc3cc([N+](=O)[O-])ccc3O)cccc21,70.8%
16,CCOc1cc2ncc(C#N)c(Nc3ccc(OCc4cccc(F)c4)c(Cl)c3)c2cc1NC(=O)CC1CCSS1 (stereo not given),54.8%
17,C#CCOc1ccc2ncnc(N3CCN(C(=O)CCl)CC3)c2c1,73.4% [8.25 µM]
18,Nc1cc(-c2ccncc2)c[nH]c1=O,87.6%
19,O=C(c1cccc(Br)c1)N1CCN(c2ccnc3cc(Cl)ccc23)CC1,92.6%
20,COc1ccc(C(O)c2cc3c(N)c(C(=O)Nc4cccc(Cl)c4)sc3nc2C)cc1 (stereo not given),0.332% (active)

row,SMILES,growth
1,NC(=S)NS(=O)(=O)c1ccc(N)cc1,94.5%
2,Cc1c(O)c(=O)ccn1-c1nc2ccccc2s1,98.3%
3,C#CCOc1cccc(Nc2ncnc3c2ncn3C2CCN(C(=O)CCl)C2)c1 (stereo not given),-56.3% (active)
4,COc1ccc(-c2cc3c(C)nc(N)nc3n(C3CCC(OCCO)CC3)c2=O)cn1 (stereo not given),28.4%
5,COc1ccc(NC(=O)Nc2ccc(OCCCCCC(=O)NO)cc2)cc1,97.6%
6,C=C(C)[C@@H]1CC[C@]2(c3nnc(-c4ccncc4)o3)CC[C@]3(C)[C@H](CC[C@@H]4[C@@]5(C)CCC(=O)NC(C)(C)[C@@H]5CC[C@]43C)[C@@H]12,115%
7,COc1ccc(-c2csc(NC(=O)c3cc(OC)c(OC)c(OC)c3)n2)cc1,102%
8,COc1ccc(/C=N/Nc2nc3ccccc3s2)cc1,84.9%
9,Cc1ccc(CC#N)cc1C,116%
10,Cc1[nH]c(-c2cc(N)ccc2Cl)c2c1C(=O)CCCC2,-14.4% (active)
11,O=[N+]([O-])c1ccccc1C(O)Cc1ccc2ccccc2n1 (stereo not given),107%
12,O=[N+]([O-])c1ccc(-c2cc(-c3ccc(Nc4nc(Nc5ccc(Cl)cc5)nc(Nc5ccc(Cl)cc5)n4)cc3)no2)cc1,-63% (active)
13,CCCCCC(C)(O)C(C(=O)O)c1ccccc1 (stereo not given),110%
14,COc1ccc2nc(-c3ccc(Cl)cc3)cc(C(=O)N3N=C(c4ccc(N)cc4)CC3c3ccccc3)c2c1 (stereo not given),-1.6% (active)
15,CC/C(=C(\c1ccc(Cl)cc1)c1ccc(OCCN2CCCCC2)cc1)c1ccc(O)cc1,-40.4% (active)
16,O=C(/C=C(/C=C/c1coc2ccccc12)OB(F)F)/C=C/c1coc2ccccc12,88.6%
17,COc1ccc(/C=C2\CN(Cc3cn(CCNc4ccnc5cc(Cl)ccc45)nn3)C/C(=C\c3ccc(OC)c(OC)c3)C2=O)cc1OC,-11.3% (active)
18,CN(C)CCCN(c1nc(C(Cl)(Cl)Cl)ns1)c1nc(C(Cl)(Cl)Cl)ns1,24.4%
19,C=C(C=O)C1CCC2(C(=O)O)CCC3(C)C(CCC4C5(C)CCC(O)C(C)(C)C5CCC43C)C12 (stereo not given),6.38% (active)
20,c1ccc2[nH]c(-c3ccc(OCCCCCOc4ccc(-c5nc6ccccc6[nH]5)cc4)cc3)nc2c1,-45.7% (active)

# From PubChem BioAssay (NCI)
